According to PubChem BioAssay (EPA / NIEHS):
Results filed as inconclusive are left out. The source made the active and inactive calls. The calls were made as follows, unless noted: active = hit-call score of the fitted dose curve at least 0.9, where 1 is the maximum; inactive = score below 0.9.

Experiments:
[1] = CCTE_Shafer_MEA_dev_firing_rate_mean: CCTE's Neural Network Formation Assay for Mean Firing Rate, Shafer Lab (AID 2284031)
Procedure, shortened: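 Read-out: spike count/recording length, averaged over active electrodes, then AUC across days 5, 7, 9, 12. Rat cortical cultures on MEA; continuous 12-day exposure, media and treatment renewed DIV 5, 9; DMSO baseline.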

[2] = CCTE_Shafer_MEA_dev_per_burst_spike_percent: CCTE's Neural Network Formation Assay for Percent of Spikes in a Burst, Shafer Lab (AID 2284032);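 also: fitted as a decrease in burst spike percentage below DMSO baseline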
Procedure, shortened: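 Value is trapezoidal AUC over recordings on days 5, 7, 9 and 12 of the well-mean fraction of spikes falling in single-electrode bursts; rat cortical cultures exposed continuously from plating, treatment renewed DIV 5 and 9, fitted downward against DMSO.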

[3] = CCTE_Shafer_MEA_dev_active_electrodes_number: CCTE's Neural Network Formation Assay for Number of Active Electrodes, Shafer Lab (AID 2284040; active = hit-call score of the fitted dose curve at least 0.9, where 1 is the maximum;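 also: potency for loss of active electrodes versus DMSO so lower counts are hits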)
Procedure, shortened: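 Developing rat cortical networks on MEAs, exposed DIV 0–12. Value is the AUC of active-electrode counts (≥5 spikes/min) from days 5, 7, 9, 12, relative to DMSO.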

[4] = CCTE_Shafer_MEA_dev_burst_rate: CCTE's Neural Network Formation Assay for Burst Rate, Shafer Lab (AID 2284042)
Procedure, shortened: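 Developmental network assay measuring how 12-day exposure of rat cortical neuron cultures alters bursting on extracellular MEA recordings. Values are AUC of well-mean burst rate across four recording days, relative to DMSO vehicle.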

[5] = CCTE_Shafer_MEA_dev_bursting_electrodes_number: CCTE's Neural Network Formation Assay for Number of Bursting Electrodes, Shafer Lab (AID 2284043; active = hit-call score of the fitted dose curve at least 0.9, where 1 is the maximum;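 also: potency is for loss of bursting electrodes relative to DMSO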)
Procedure, shortened: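 Counted: electrodes with burst rate ≥1 per 2 min in each well. Cells: primary rat cortex, 1.5 x 10^5/well, on 16-electrode MEA wells. Exposure: DIV 0–12, compound renewed DIV 5 and 9. Recording days 5, 7, 9, 12; AUC vs DMSO baseline.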

[6] = CCTE_Shafer_MEA_dev_per_burst_interspike_interval: CCTE's Neural Network Formation Assay for Burst Interspike Interval, Shafer Lab (AID 2284044);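 also: potency for a decrease of within-burst interspike interval below DMSO level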
Procedure, shortened: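 Readout is the average time between spikes inside single-electrode bursts, taken as a well mean across bursting electrodes. Cortical neurons from rat developed networks on MEA plates under continuous 12-day exposure; recordings on days 5, 7, 9 and 12 were integrated by trapezoidal AUC.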

[7] = CCTE_Shafer_MEA_dev_burst_duration_mean: CCTE's Neural Network Formation Assay for Mean Burst Duration, Shafer Lab (AID 2284045)
Procedure, shortened: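 Network-formation assay in primary rat cortical neurons; treatment spans twelve days of development. Mean burst duration per well is integrated by trapezoidal AUC and fitted in the loss-of-signal direction against DMSO baseline.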

[8] = CCTE_Shafer_MEA_dev_interburst_interval_mean: CCTE's Neural Network Formation Assay for Mean Interburst Interval, Shafer Lab (AID 2284046);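 also: well-mean interburst interval of bursting electrodes as AUC over four recording days; curve fitted for decrease in interburst interval relative to DMSO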
Procedure, shortened: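 Network formation assay in primary rat cortical cultures, exposed from DIV 0 to 12. Mean interburst interval per well, integrated as AUC over four recordings.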

[9] = CCTE_Shafer_MEA_dev_inter_network_spike_interval_mean: CCTE's Neural Network Formation Assay for Mean Inter-network Spike Interval, Shafer Lab (AID 2284047)
Procedure, shortened: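 Compound was given at plating to primary rat cortical neurons and renewed with full medium changes on DIV 5 and 9. Extracellular activity was recorded on days 5, 7, 9, 12; AUC values were fitted for loss relative to DMSO control.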

[10] = CCTE_Shafer_MEA_dev_network_spike_number: CCTE's Neural Network Formation Assay for Number of Network Spikes, Shafer Lab (AID 2284048)
Procedure, shortened: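 Extracellular recordings from 16-electrode wells track network formation in rat cortical cultures under continuous treatment from plating. The endpoint is network spike number, expressed as AUC across DIV 5–12 relative to DMSO vehicle.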

[11] = CCTE_Shafer_MEA_dev_network_spike_peak: CCTE's Neural Network Formation Assay for Mean Number of Electrodes in Network Spike, Shafer Lab (AID 2284049);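 also: fitted for loss of signal meaning fewer electrodes in network spikes than DMSO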
Procedure, shortened: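 Continuous 12-day exposure of rat cortical cultures, starting at plating, on MEA plates. Endpoint: electrodes participating in network-spike peaks, AUC across DIV 5–12, DMSO as negative control.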

[12] = CCTE_Shafer_MEA_dev_spike_duration_mean: CCTE's Neural Network Formation Assay for Mean Spike Duration, Shafer Lab (AID 2284051);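 also: mean network spike duration pooled as area under curve over DIV 5 to 12 recordings; potency for a decrease in mean network spike duration versus DMSO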
Procedure, shortened: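 With DMSO as baseline, loss of mean network spike duration was scored from extracellular recordings of rat cortical neurons on MEA plates. Exposure spanned plating to DIV 12; the four recording days were collapsed into one AUC value.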

[13] = CCTE_Shafer_MEA_dev_network_spike_duration_std: CCTE's Neural Network Formation Assay for Standard Deviation of Network Spike Duration, Shafer Lab (AID 2284052);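 also: area under curve of spike duration SD across recording days 5 to 12; hits are decreases in network spike duration SD versus DMSO vehicle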
Procedure, shortened: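 Developing networks of rat cortical neurons were exposed over twelve days in vitro on 48-well MEA plates. Trapezoidal AUC of recordings (DIV 5–12) was analysed for signal loss relative to DMSO vehicle.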

[14] = CCTE_Shafer_MEA_dev_per_network_spike_spike_number_mean: CCTE's Neural Network Formation Assay for Mean Number of Spikes in a Network Spike, Shafer Lab (AID 2284053)
Procedure, shortened: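 First, rat cortical cells (1.5 x 10^5/well) were seeded onto MEA wells; second, dosing began at plating and was refreshed on DIV 5 and 9; finally, network-spike spike counts across DIV 5–12 were summarized as AUC.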

[15] = CCTE_Shafer_MEA_dev_per_network_spike_spike_percent: CCTE's Neural Network Formation Assay for Percent of Spikes in a Network Spike, Shafer Lab (AID 2284054)
Procedure, shortened: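 Developing networks of rat cortical neurons are dosed at day 0 and recorded extracellularly four times up to day 12. The endpoint is the area under the curve of percent spikes in network spikes, fitted in the negative direction relative to DMSO.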

[16] = CCTE_Shafer_MEA_dev_LDH: CCTE's Lactate Dehydrogenase Assay for Cytotoxicity in the Neural Network Formation Assay, Shafer Lab (AID 2284068; active = hit-call score of the fitted dose curve at least 0.9, where 1 is the maximum;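 also: exposure for twelve days from plating with re-dosing on DIV 5 and 9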)
Procedure, shortened: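 Developing rat cortical networks on MEA plates are exposed to compound for 12 days from plating. LDH activity is measured spectrophotometrically, with DMSO as baseline.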

[17] = CCTE_Shafer_MEA_dev_correlation_coefficient_mean: CCTE's Neural Network Formation Assay for Mean Correlation Coefficient, Shafer Lab (AID 2284093)
Procedure, shortened: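 Extracellular firing from rat cortical networks on 48-well MEAs, DMSO-referenced, negative fitting direction. Compound present from plating to DIV12; mean pairwise correlation per well integrated over DIV5–12 recordings by trapezoidal AUC.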

[18] = UKN2_HCS_IMR90_neural_migration: University of Konstanz (UKN) Leist Lab Neural Crest Cell Migration Assay in human induced IMR90 Pluripotent Stem Cells (UKN2) (AID 2284204); settings: actives raise or lower the signal
Procedure, shortened: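 Using a 96-well stopper format with PLO/laminin/fibronectin coating, neural crest cells from iPSC migrate in cytokine-supplemented N2-S medium; after 24 h, chemicals are applied for a further 24 h, then cells are imaged after dye staining.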

[19] = IUF_NPC1b_proliferation_BrdU_72hr: Leibniz Research Institute for Environmental Medicine (IUF) 72-hour Neural Progenitor Cell Bromodeoxyuridine (BrdU) Proliferation Assay (NPC1b) (AID 2284207)
Procedure, shortened: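 Neural progenitor spheres of human fetal origin are treated for three days; BrdU added for the last 16 h is quantified by luminescence ELISA, with DMSO as baseline and EGF/FGF omission as positive control.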

[20] = IUF_NPC1a_proliferation_area_72hr: Leibniz Research Institute for Environmental Medicine (IUF) 72-hour Neural Progenitor Cell Proliferation Area Assay (NPC1a) (AID 2284208)
Procedure, shortened: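 hNPC spheres (human fetal cortex, GW 16-19), one per poly-Hema U-bottom well; EGF+FGF medium; dosed day 0, no re-dosing; 72 h, 37C, 5% CO2; phase-contrast sphere area; DMSO = baseline; minus-GF = positive ctrl.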

[21] = IUF_NPC1_viability_72hr: Viability Assessment at 72 hours in the Leibniz Research Institute for Environmental Medicine (IUF) Neural Progenitor Cell Proliferation Assay (NPC1) (AID 2284209)
Procedure, shortened: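 Alamar blue fluorescence (RFU) after 72 h exposure, normalized to DMSO baseline. hNPC spheres from GW 16-19 fetal cortex, single sphere per well in growth-factor medium; no compound renewal.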

[22] = CCTE_Mundy_HCI_Cortical_Synap_Neur_Matur_NeuriteSpotCountPerNeuriteLength: CCTE's Synaptogenesis and Neurite Maturation Assay in rat cortical cells for Neurite Spot Count per Neurite Length, Mundy Lab (AID 2284210)
Procedure, shortened: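 Neurite-associated synapse density (synaptophysin puncta per unit neurite length) is measured by fluorescence high-content imaging in rat cortical cultures treated from DIV 7 and fixed at DIV 12, with DMSO as negative control.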

[23] = CCTE_Mundy_HCI_Cortical_Synap_Neur_Matur_BPCount: CCTE's Synaptogenesis and Neurite Maturation Assay in rat cortical cells for Branch Point Count, Mundy Lab (AID 2284211)
Procedure, shortened: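 In this multiplexed morphology assay, cortical cells from rat receive chemicals at DIV 7 and are fixed at DIV 12, then immunostained and imaged; branch points are counted, with DMSO as baseline.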

[24] = CCTE_Mundy_HCI_Cortical_NOG_NeuriteCount: CCTE's Neurite Outgrowth Assay in rat cortical cells for Neurite Count, Mundy Lab (AID 2284212);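 also: cells fixed about two days after chemical exposure began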
Procedure, shortened: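 Rat cortical primary cells; compound added 2 h post-plating, 1/10 dilution of working solution. Anti-betaIII-tubulin/AF488 ICC; ArrayScan neurite count vs DMSO.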

[25] = CCTE_Mundy_HCI_Cortical_Synap_Neur_Matur_NeuriteLength: CCTE's Synaptogenesis and Neurite Maturation Assay in rat cortical cells for Neurite Length, Mundy Lab (AID 2284214)
Procedure, shortened: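 Read-out: high-content imaging of MAP2-labelled neurites, with synaptophysin and Hoechst co-stain, in rat cortical cultures fixed at DIV 12. Activity fitted in positive direction relative to DMSO baseline.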

Measured: AC50

CC(C)O
active: [2] 10.2 µM | [3] 7.59 µM | [5] 11.8 µM | [6] 10.2 µM | [11] 8.39 µM | [12] 14.3 µM | [14] 5.31 µM | [19] 91.7 µM
inactive: all other assays above
